# From PubChem BioAssay (NCATS)
# Records with an inconclusive call do not appear. Where a call stands in place of a potency, no number is given. Activity calls are given as the source filed them. The call rests on the fitted dose curve; in most records, active means well fitted inhibition curve with a large enough effect; inconclusive means small, poorly fitted or top-dose-only effect, or effect the other way; inactive means flat fitted curve, though single readings scatter.
# Test: qHTS for Inhibitors of Plasmodium falciparum (CP250) proliferation (AID 504320)
# Conditions: P. falciparum CP250 in erythrocytes, SYBR Green DNA, 72 h; series mostly up to 6.7 µM
# Text: Plasmodium falciparum is a virulent malarial parasite that kills 1-2 million people worldwide each year. Malaria not only inflicts tremendous suffering and morbidity on the human population, but has dramatically influenced the course of civilization with profound sociological and economic implications (Shah, S. 2010). Transmitted by mosquitoes, the sporozoite form of the parasite enters the blood stream to infect hepatocytes, where they become merozoites that infect red blood cells (erythrocytes). Within erythrocytes, merozoites begin a […] cycle of growth and division, after which the parasite is released to infect new red blood cells. Gametocytes, which form within erythrocytes as well, circulate in the bloodstream and are ingested by the mosquito, thereby completing the life cycle (see CDC website). To profile malarial lines for differential chemical responses and to identify inhibitors of malarial growth, an assay that measures P. falciparum growth and replication within erythrocytes was employed. This assay uses a DNA binding fluorescent dye (SYBR Green) to detect parasite DNA following cell lysis. Because mature erythrocytes lack DNA, only Plasmodium-derived DNA is detected. The P. falciparum line cp250, derived from a malarial isolate from Cambodia, (Mu, J., et al. 2010) was added to the panel of lines, Dd2, HB3, 7G8 and GB4 in this study. Laboratory of Assay Development and Screening Technology [ADST] and NIH Chemical Genomics Center [NCGC] Boston University, Chemistry Department, Center for Chemical Methodology and Library Development [CMLD-BU] NIH National Institute of Allergy and Infectious Diseases [NIAID]
# ADST Assay Protocol Summary: The 1536-well SYBR Green viability assay was based on the method of Bennett et al (2004) and described previously in 1536-well format (Yuan J., et al. 2009). For screening 3 ul culture medium was dispensed into 1536 well black clear bottom plates (Aurora Biotechnologies) using a Multidrop Combi (Thermo Fisher Scientific Inc.), 23 nL compounds in DMSO were added by a pin transfer (Cleveland, P.H. and Koutz, P.J, 2005) using a pin tool-based delivery system (Kalypsys), and 5 ul of erythrocytes infected with P. falciparum one of five lines (cp250, Dd2, HB3, 7G8 or GB4, 0.3% parasitemia, 2.5% hematocrit final concentration) were added. The plates were incubated at 37C in a humidified incubator in 5% CO2 for 72 h, and 2 ul lysis buffer (20 mM Tris HCl, 10 mM EDTA, 0.16% saponin, 1.6% triton X, 10X SYBR Green I (supplied as 10,000X final concentration by Invitrogen) was added to each well. The plates were mixed for 25 sec with gentle shaking and incubated overnight at room temperature in the dark. The following morning, fluorescence intensity at 485(14) nm excitation and 535(25) nm emission wavelengths was measured on an EnVision (Perkin Elmer) plate reader. Plate reads were normalized relative to the control inhibitor (0.29 uM artemisinin) and vehicle (DMSO) wells present on each plate and then corrected by an algorithm using vehicle-only control plates at the beginning and end of the compound plate stack. References Shah, S. (2010). The Fever: how malaria has ruled humankind for 500,000 years. New York, Sarah Crichton Books. CDC web site, http://www.cdc.gov/malaria/about/biology/index.html Mu, J., Myers, R.A., Jiang, H., Liu, S., Ricklefs, S., Waisberg, M., Chotivanich, K., Wilairatana, P., Krudsood, S., White, N.J., et Plasmodium falciparum genome-wide scans for positive selection, recombination hot spots and resistance to antimalarial drugs Nature Genetics 2010, 42, pp 268-271 Bennett TN, Paguio, M., Gligorijevic, B., Seudieu, C., Kosar, A. D., Davidson, E., and Roepe, P. D. Novel, rapid, and inexpensive cell-based quantification of antimalarial drug efficacy Antimicrobial Agents Chemother. 2004, 48(5): pp 1807-10 Yuan J, Johnson RL, Huang RL, Wichterman J, Jiang HY, Hayton K, Fidock DA, Wellems TE, Inglese J, Austin CP, Su XZ. […]
# Potency means the concentration at half of the fitted maximal effect.
row,SMILES,Potency
1,COC(=O)[C@H](Cc1ccccc1)NC(=O)O[C@@H]1C(=O)c2cc(OC)ccc2O[C@H]1c1ccc(OC)c(Br)c1,inactive
2,C=CCOC(=O)C(C(C)=O)[C@@H](NC(=O)OC)c1ccc(F)cc1 (stereo not given in full),inactive
3,C=C[C@H](C)[C@](C)(O)c1ccccc1,inactive
4,CCN1C(=O)[C@@H]2[C@H]3[C@H](O)[C@H](O)CC(=NO[C@H](C)CN4CCCc5nc(C)c(C)cc54)[C@@H]3CC[C@H]2C1=O,inactive
5,CC(C)=NOCc1ccc(-c2cn([C@@H]3COC[C@@H]3O)nn2)cc1,inactive
6,COC(=O)C1=C2C=C(C)CC(C)N2C(=O)NC1c1ccccc1 (stereo not given),inactive
7,C#C[C@@H]1C=C[C@H](Oc2ccc(OC)cc2)[C@H](CO)O1,inactive
8,CC1(OC(=O)c2ccc(Cl)nc2)C(=O)C=C2C=C(c3ccsc3)OC=C2C1=O (stereo not given),inactive
9,CCOC(=O)CN1C(=O)[C@@]2(CC(C)=C[C@@H](COCc3ccccc3)O2)c2ccccc21,inactive
10,COC(=O)C(c1ccc(OC)c(OC)c1)C1c2ccccc2C=C(C)N1C(=O)OC (stereo not given),inactive
11,CC(CCN1CCc2nc(-c3ccccc3)c(-c3ccccc3)cc2C1)=NOC[C@@H](O)[C@H]1O[C@@H]2OC(C)(C)O[C@H]2[C@@H]1O,inactive
12,CCOC(=O)CN1C(=O)NC(c2cccs2)C(C(=O)OC)=C1C (stereo not given),inactive
13,COc1ccc(N2C=C3C(=O)C(C)(OC(=O)C4CCCC4)C(=O)C=C3C=C2c2ccsc2)cc1 (stereo not given),inactive
14,CC1(OC(=O)C2CCCC2)C(=O)C=C2C=C(c3ccsc3)N(Cc3ccccc3)C=C2C1=O (stereo not given),inactive
15,CC(C)=CCCC(C)=CCON=C1C[C@@H](O)[C@@H](O)[C@@H]2[C@H]3C(=O)N(c4cccc(Oc5ccccc5)c4)C(=O)[C@@H]3CC[C@H]12,inactive
16,CCCCC1=CC2=C(c3ccco3)C(=O)C(C)(OC(=O)c3ccc(OC)cc3)C(=O)C2=CN1c1ccc(OC)cc1 (stereo not given),inactive
17,C=CCN1c2ccccc2[C@]23CCC(=O)N(CCOC)C2=NC(C(=O)OC)=C(C(=O)OC)[C@H]13,inactive
18,COc1ccc([C@]23Cc4cc(OC)c(OC)cc4[C@H](O2)C2=C(CC(C)(C)CC2=O)O3)cc1,inactive
19,CCOC(=O)CN1C(=O)[C@]2(OC[C@@H]3Cc4ccccc4[C@H]3C=C2C)c2ccccc21,inactive
20,COC[C@@H](O)[C@H]1OCc2ccccc2[C@H]1C=Cc1ccccc1,inactive

row,SMILES,Potency
1,COC1=C[C@H](C(=O)NCCNC(C)=O)[C@@]2(C)Cc3ccccc3[C@@H]2CC1=O,inactive
2,COCC=CC1=CC2=CC(=O)C(C)(OC(=O)c3cnc4ccccc4n3)C(=O)C2=CN1Cc1ccc(OC)cc1 (stereo not given),inactive
3,CCN1C(=NCc2ccco2)N[C@@H](c2ccccc2)[C@H](C(=O)OC)[C@H]1C,inactive
4,COC(=O)[C@@H]1[C@@H](c2cccc(C(F)(F)F)c2)NC(=O)N(Cc2ccccc2)[C@@H]1C,inactive
5,COC(=O)CC=C[C@@H](C)[C@H](NC(=O)OCC(Cl)(Cl)Cl)c1ccc2ccccc2c1,inactive
6,C[C@@H]1CC[C@H]2C(=O)NC[C@@H](O)CN2[C@@H]1c1ccc(Br)cc1,inactive
7,CCN1C(=NCc2cc(OC)c(OC)c(OC)c2)NC(c2cccc(F)c2)C(C(=O)OC)=C1C (stereo not given),inactive
8,Cc1noc(C)c1S(=O)(=O)N1CCc2nc(-c3ccccc3)c3c(c2C1)CO[C@@H](C)C3,inactive
9,COCCN1C(=O)N[C@@H](CCc2ccccc2)[C@H](C(C)=O)[C@H]1C,inactive
10,OC[C@H]1O[C@H](c2ccccc2)C=C[C@H]1OCc1cccc(Br)c1,inactive
11,Cc1cc2c(nc1C)CCCN2CC(O)CN1CCCc2nc(-c3ccc(Br)cc3)ccc21 (stereo not given),inactive
12,COC(=O)[C@@H]1[C@@H](c2ccccc2)NC(=O)N(Cc2ccccc2)[C@@H]1C,inactive
13,COc1ccc2c(c1)C(=O)[C@@H](OC(=O)NS(=O)(=O)c1ccc(F)cc1)[C@H](c1ccc(OC)c(Br)c1)O2,inactive
14,COc1cc2c(cc1OC)[C@@H]1O[C@](CCCCN3C(=O)c4ccccc4C3=O)(C2)OC2=C1C(=O)CC(C)(C)C2,1.51 µM (active)
15,CCOC(=O)[C@@]1([C@@H](NC(=O)OC)c2ccccc2)CCCC1=O,inactive
16,COC(=O)c1c(C(=O)OC)c2c3cc(OC)c(OC)cc3ccn2c1C(=O)OC,inactive
17,COc1ccc(OC)c(-c2ccccc2C=NNS(=O)(=O)c2ccc(C)cc2)c1,inactive
18,COC(=O)C1=C[C@H]([C@@H](C)[C@H](OC)c2ccccc2Br)[C@H]2c3ccccc3O[C@@H]12,inactive
19,C=C(C(C)=O)C(O)c1ccc(C(F)(F)F)cc1 (stereo not given),inactive
20,COc1ccc2c(c1)O[C@H](c1ccc3c(c1)OCO3)[C@@H](OC(=O)NCCOc1ccccc1)C2=O,inactive
